# Assay results as given in PubChem BioAssay (NCI).
# Where “and” joins values, the source holds several entries; their conditions need not be identical. Identical values can stand only once. The panel holds about 83,000 compounds, 20% with a hit somewhere; the sample as a whole holds those more often.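 Values shown are percent growth following 48 h exposure of cells in 96-well plates to a single concentration of compound; below 10 was considered active.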 Unmarked numbers belong to inactive results. Calls of active or inactive are those of the source.
# Test system: HL-60(TB) leukemia
# Test: NCI-60 one-dose screen, 48 h (100 = growth as untreated, 0 = no growth, -100 = all killed)
smiles,measurement,setting,value
CNC(=O)c1cc(Oc2ccc(CC(=O)Nc3cc(C(C)(C)C)nn3C)cc2)ccn1,growth,1 µM,85.3%
same,growth,10 µM,77%
same,growth,30 µM,68.2%
CC1(C)OB(c2ccc(Cn3cc(F)c(=O)[nH]c3=O)cc2)OC1(C)C,growth,10 µM,97.7%
same,growth,50 µM,32.5%
O=C(O)C(Cc1ccc(OS(=O)(=O)Cc2ccccc2)cc1)NS(=O)(=O)Cc1ccccc1 (stereo unspecified),growth,10 µM unless noted,109% and 82.6%
CC(=O)/C=C/c1ccc(OCc2ccc(C(C)(C)C)cc2)cc1,growth,10 µM,59.5%
same,growth,100 µM,-32.4% (active)
CC(C)(C)c1cc(NC(=O)Cc2ccc(-c3cnc4cc(-c5cnn(CCN6CCOCC6)c5)ccc4n3)cc2)no1,growth,10 µM,4.17% (active)
same,growth,30 µM,6.45% (active)
CC(=O)/C=C/c1ccc(OCc2ccc(Cl)cc2)cc1,growth,10 µM,83.9%
same,growth,100 µM,14%
COc1cc(C2=NN(C=O)C(c3cccc(Nc4ccnc5cc(C(F)(F)F)ccc45)c3)C2)cc(OC)c1OC (stereo unspecified),growth,10 µM unless noted,8.02% (active)
CCN(CC)CCOc1ccc(/C(=C(/C)c2ccccc2)c2ccc(OC(C)=O)cc2)cc1,growth,10 µM unless noted,117%
COc1ccc(Cl)cc1C(=O)NCCc1ccc(S(=O)(=O)NC(=O)NC2CCCCC2)cc1,growth,10 µM,121% and 103%
same,growth,100 µM,94.2%
O=C(/C=C/c1cccc(Oc2ccc(Cl)cc2)c1)c1ccccc1,growth,10 µM,73.9%
same,growth,100 µM,-51.8% (active)
O=c1[nH]cc(F)c(=O)[nH]1,growth,10 µM,59.7%
same,growth,25 µM,47.9%
same,growth,50 µM,77.6%
